High-throughput results (PubChem BioAssay)
Only some compounds are listed: those with a hit (about 2.4% of all), similar ones and a draw of the others.
M1 antag: human M1 muscarinic receptor antagonists, primary screen, CHO-K1 cells, Fluo-8 calcium fluorescence, 1536-well; Muscarinic acetylcholine receptor M1 (Homo sapiens), P11229; CHO-K1 hM1, ACh EC80 antagonist; inhibition, % at 3 µM; hit rate 1.3% among 360,000; AID 588852, 2011;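 active = percent inhibition above its own plate's cutoff, namely the mean of that plate's compound wells plus 3 SD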;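 note: peak over basal fluorescence ratio during 140 s after agonist addition; 0% = ACh EC80 plus DMSO and 100% = DMSO alone without agonist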
Target sequence (P11229 whole entry, looked up): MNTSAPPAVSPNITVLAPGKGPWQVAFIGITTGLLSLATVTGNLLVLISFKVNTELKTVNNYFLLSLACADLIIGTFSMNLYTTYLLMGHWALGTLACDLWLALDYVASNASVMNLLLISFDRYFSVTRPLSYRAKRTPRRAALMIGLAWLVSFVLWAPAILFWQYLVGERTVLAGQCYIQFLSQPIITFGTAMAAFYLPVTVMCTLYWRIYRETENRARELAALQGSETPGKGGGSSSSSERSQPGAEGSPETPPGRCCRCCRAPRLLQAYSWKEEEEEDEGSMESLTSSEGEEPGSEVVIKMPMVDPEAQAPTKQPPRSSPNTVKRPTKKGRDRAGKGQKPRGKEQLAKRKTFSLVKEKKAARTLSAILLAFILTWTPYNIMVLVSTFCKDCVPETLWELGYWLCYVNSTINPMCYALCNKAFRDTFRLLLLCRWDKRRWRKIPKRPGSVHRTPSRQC
M1 ag parental: counter-screen for M1 agonists: effect in parental CHO-K1 cells; Fluo-8 calcium fluorescence; scaled to maximal ATP response, vehicle zero; activation, % at 3 µM; hit rate 0.48% among 360,000; AID 602248, 2012; in the data active = activation above about 15%;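 note: untransfected CHO-K1 host cells lacking M1 receptor as counterscreen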
CHO-K1 Ca antag: M1 antagonist counterscreen hit in parental CHO-K1 cells | ATP-induced calcium, Fluo-8 fluorescence | inhibition, % at 3 µM | hit rate 0.6% among 360,000;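 active = inhibition above a per-plate cutoff, the plate's mean sample inhibition plus 3 SD, cut at about 24% in these data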;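 note: 0% = DMSO plus EC80 ATP and 100% = DMSO alone without ATP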
CHRM1 PAM: human M1 muscarinic receptor positive allosteric modulators, primary screen, CHO-K1 cells, Fluo-8 calcium fluorescence, 1536-well. CHO-K1 hM1, ACh EC20; 0% = ACh EC20, 100% = maximal ACh. activation, % at 3 µM. hit rate 0.088% among 360,000. AID 588819, 2011; in the data active = activation above about 19%, passing the limit was not always enough
M1 ag: human M1 muscarinic receptor agonists, primary screen, Fluo-8 calcium fluorescence, CHO-K1 cells, HTS | Muscarinic acetylcholine receptor M1 (Homo sapiens), P11229 | CHO-K1 hM1, agonist mode; 0% DMSO, 100% acetylcholine EC100 | activation, % at 3 µM | hit rate 0.33% among 360,000 | AID 588814, 2011;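 active = activation above the run's mean compound activation plus 3 SD, cut at about 16% in these data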;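 note: peak over basal fluorescence ratio within a 140 s kinetic read after compound addition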
M1 PAM parental: nonselective calcium activators in parental CHO-K1 cells, primary screen, counter-screen for M1 PAM project, cell-based, Fluo-8 calcium fluorescence, full deck, 1536-well | ATP EC20; 0% at ATP EC20, 100% at ATP max | hit rate 0.02% among 360,000 | activation, % at 3 µM;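 active = activation above the run cutoff, the mean activation of all test compounds plus 3 SD, cut at about 40% in these data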;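 note: peak over basal fluorescence ratio in a 140 s read after ATP addition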
An asterisk follows results filed as active; ! = not active in a repeat.

SMILES	M1 antag	M1 ag parental	CHO-K1 Ca antag	CHRM1 PAM	M1 ag	M1 PAM parental
CC1(C)N=C(N)N=C(N)N1c1ccc(CCCCc2ccccc2)cc1	57*	1	-9	-30	-8	14
Cc1noc(C)c1C(=O)OCC(=O)NC1CC1	14*	0	10	-6	0	-5
Cc1c(C(=O)NCc2ccc([N+](=O)[O-])cc2)sc(=O)n1Cc1ccc2c(c1)OCO2	7	11	-6	-17	19*	13
CSCC[C@H](NC(=O)c1ccco1)c1nnc2ccccn12	7	0	3	-3	-3	9
COCC1CCCCN1C(=O)c1cc(COc2ccc3ncccc3c2)on1 (stereo not given)	55*	20*	33*	-16	6	-24
COc1ccc(CCNC(=O)CSc2nc(=O)[nH]c3c2CCC3)cc1OC	-24	0	3	8	-1	-1
CC(C)(C)CC(C)(C)NC(=O)Nc1cccc([N+](=O)[O-])c1	32*	13	15	-17	1	-22
Cc1ccc(NC(=O)CN(C)C(=O)COc2ccc(C(=O)c3ccc(F)cc3)cc2)cc1	-5	6	-10	7	-6	25
O=c1c2cc(Br)ccc2nc2n1CCCCC2	86*	0	-4	-20	-4	-24
O=C(CC1SCCNC1=O)NCc1ccccc1 (stereo not given)	-19	0	-10	8	-4	13
COc1cc(C(=O)N/N=C(\C)Cn2nc([N+](=O)[O-])cc2C)ccc1O	-2	0	28*	7	-8	-12
O=C(NCc1cccnc1)C1CCCN(S(=O)(=O)c2cccc3nsnc23)C1 (stereo not given)	38*	0	14	-22	-9	-9
COc1ccccc1C(=O)Nc1cccc2nc(C)ccc12	-10	2	-4	7	-4	8
COc1ccc(NC(=O)c2cccc(N3C(=O)NC4CC3(C)Oc3ccccc34)c2)cc1 (stereo not given)	-10	2	-4	8	-3	11
COCCCNC(=O)c1ccccc1Sc1ccc(NC(C)=O)nc1	-2	0	24*	4	-6	-14
C[C@@H]1CN([C@@H](C)CO)C(=O)CCCn2cc(nn2)CO[C@H]1CN(C)S(=O)(=O)c1ccc2ccccc2c1	10	0	13	-7	-10	-9
O=C(CCl)Nc1cccc2ncccc12	-11	1	-16	9	-4	18
O=C(O)c1ccc(-n2c(=O)c3ccccc3c3ccccc3c2=O)cc1	11	0	31*	-12	-3	-16
Cc1ccc(-c2nc(CSCC(=O)N3CCN(c4ccccn4)CC3)c(C)o2)cc1	33*	9	1	-27	-3	4
CCCCSc1nc2[nH]ncc2c(=O)[nH]1	2	0	5	2	-9	4
CCCCn1c(N)c(N(CCOC)C(=O)c2ccc(F)c(S(=O)(=O)N3CCOCC3)c2)c(=O)[nH]c1=O	-3	1	6	6	-2	-1
O=C(COC(=O)c1ccccc1O)Nc1cccc2ccccc12	-12	1	1	20	1	1
CCOc1ccc(NC(=O)CN(C)C(=O)c2cc(-c3ccc(OC)cc3)nc3ccccc23)cc1OCC	30*	5	14	-8	-2	-15
CC1CNCCN1S(=O)(=O)c1cccc2cnccc12 (stereo not given)	-3	3	-7	-19	42*!	16
COc1ccccc1C(CNC(=O)CN1C(=O)NC(C)(c2ccc3ccccc3c2)C1=O)N1CCCC1 (stereo not given)	65*	1	-19	-27	-8	20
SMILES	M1 antag	M1 ag parental	CHO-K1 Ca antag	CHRM1 PAM	M1 ag	M1 PAM parental
Cc1ccnc(NS(=O)(=O)c2ccc(NC(=O)c3ccc(S(=O)(=O)N4CCCC4)cc3)cc2)n1	-2	0	4	6	-7	13
CC(=O)N1CCN(CC(=O)Nc2cccc(S(=O)(=O)N3CCCCCC3)c2)CC1	0	0	27*	9	-2	-14
O=C(O)c1ccc(COc2ccc3ccccc3c2/C=C2/NC(=O)N(c3ccccc3)C2=O)cc1	17	0	-1	-2	-5	11
S=C1NCN(C2CCCCC2)CN1CCc1ccccc1	-11	0	3	5	-5	-16
CCN1CCN(Cc2cccc(Oc3ccc(Cl)cc3)c2)CC1	54*	3	-9	-21	-8	19
CC(NC(=O)NCCCC(=O)O)(C(F)(F)F)C(F)(F)F	-1	0	25*	6	0	-5
O=C(O)CCC(=O)N1CCc2cc(S(=O)(=O)NCCc3ccc(Cl)cc3)ccc21	-21	2	-15	14	0	12
COc1ccc(C2NC(=O)C(C#N)=C(S)N2c2ccc(C)cc2)cc1OC (stereo not given)	-4	1	-12	7	-1	14
CCOC(=O)C1(CCOc2ccccc2)CCN(Cc2nccn2CC)CC1	27*	2	-3	-27	-10	21
CC[C@@H](C)[C@@H]1CN([C@@H](C)CN2CCC[C@H]2CN2C(N)=NC[C@H]2CC(C)C)C(=N)N1CCc1ccc(Cl)c(Cl)c1	39*	0	-3	-39	-13	11
COc1ccccc1NC(=O)COC(=O)C1CCCC1	1	-1	12	8	-1	-2
Cc1c(C(=O)NCC(c2ccco2)N2CCCC2)sc2ccccc12 (stereo not given)	-11	1	-10	4	-6	23
Cc1c(C(=O)NCc2cccc([N+](=O)[O-])c2)sc(=O)n1Cc1ccc(F)cc1	39*	5	-8	-33	-9	5
O=C(CSc1ccc2ccccc2n1)c1ccc2c(c1)OCO2	5	-1	28*	1	-1	-8
COCc1c(C(=O)N/N=C/c2ccc(C)o2)nnn1-c1nonc1N	-4	9	0	5	-3	13
Cc1cccc(NC(=O)c2cc(-c3ccc(C)s3)nc3ccccc23)n1	23*	4	13	-12	-2	6
COc1cc(C(=O)NCCOc2cc(C)ccc2C(C)C)cc(OC)c1OC	15	16*	23	-9	8	-3
CCCn1nnnc1NCc1ccc(F)cc1	-8	14	10	11	-7	19
COc1ccc(Cl)cc1NC(=O)COC(=O)C1CC(=O)N(Cc2ccccc2)C1 (stereo not given)	-15	2	8	12	0	7
O=C(CN1CCCC1)N1c2ccccc2Sc2ccccc21	97*	0	-11	-22	-5	4
